Compound activity as filed in PubChem.
Hits are enriched below; roughly 1.7% of the tested compounds scored in any of these assays.
RGS4 inh: inhibitors of human regulator of G protein signaling 4; P49798; Transcreener GDP fluorescence polarization, RGS4-accelerated GTP hydrolysis; Potency, µM (titrated, usually from 114 µM), for inactives: at the top dose activity change, negative = inhibition, usual class: inhibitors; actives 0.039% (n = 390,000); AID 504845; further: on the % scale 0 is the no-effect control and ±100 the full control effect; nearly all actives have a fitted effect of over 75% in size
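MLSMR compounds (23 nl, pin-transferred) preincubated 10 min at room temperature with a 500nM (2x) first reagent, then RGS4 at 900nM (2x) plus Transcreener GDP mix added; fluorescence polarization (620/688 nm) read before and after 90 min at 30 °C.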
GLP1R ag: agonists of human GLP-1 receptor | P43220 | HEK293 GLP-1R CRE-luciferase, luminescence, 4-6 h; cells express a hypersensitive GLP-1R form | Potency, µM (highest dose often 45.6 µM), for inactives: at the top dose activation, most hits filed as activators | actives 0.007% (n = 380,000); further: % of control where 0% means no effect
GLP1R cytotox: cytotoxicity counter-screen for GLP-1 receptor inverse agonists; HEK293 cAMP-luciferase reporter cells, luminescence, 24 h; Potency, µM (highest dose often 38.3 µM), inactives show at the highest dose activity change, negative = inhibition, hits mostly inhibitors; actives 0.13% (n = 410,000);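 further: loss of luciferase light is scored as toxicity; on the % scale 0 is the no-effect control and ±100 the full control effect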
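1536-well qHTS counterscreen of the MLSMR; 200 cells/uL, 12 h pre-incubation, 23 nL cpd, 24 h at 37 deg C 5% CO2, luciferase detection reagent, 12 min RT, luminescence. Inhibition = undesired.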
GLP1R inv ag: inverse agonists of human GLP-1 receptor | HEK293 GLP-1R CRE-luciferase, luminescence, 24 h; GLP-1R form is constitutively active | Potency, µM (doses to about 38.3 µM), for inactives: at the top dose activity change, negative = inhibition, usual class: inhibitors | actives 1.6% (n = 410,000); further: on the % scale 0 is the no-effect control and ±100 the full control effect; nearly all actives have a fitted effect of over 55% in size
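Luminescence readout: a drop in cAMP-driven luciferase signal flags inverse agonism at a constitutively active GLP-1R stably expressed in HEK293. Compound exposure lasted 24 hr at 37 deg C, 5% CO2.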
PTHR1 ag: agonists of human PTHR1 parathyroid hormone receptor | Q03431 | HEK293 GP2 PTHR1 cells, GloSensor cAMP luminescence, 1 h | Potency, µM (doses to about 115 µM), without a hit: at the top dose activation, actives largely listed as activators | actives 0.075% (n = 410,000) | AID 743266; further: nearly all actives have a fitted effect of over 55% in size
Target sequence (Q03431 whole entry, looked up): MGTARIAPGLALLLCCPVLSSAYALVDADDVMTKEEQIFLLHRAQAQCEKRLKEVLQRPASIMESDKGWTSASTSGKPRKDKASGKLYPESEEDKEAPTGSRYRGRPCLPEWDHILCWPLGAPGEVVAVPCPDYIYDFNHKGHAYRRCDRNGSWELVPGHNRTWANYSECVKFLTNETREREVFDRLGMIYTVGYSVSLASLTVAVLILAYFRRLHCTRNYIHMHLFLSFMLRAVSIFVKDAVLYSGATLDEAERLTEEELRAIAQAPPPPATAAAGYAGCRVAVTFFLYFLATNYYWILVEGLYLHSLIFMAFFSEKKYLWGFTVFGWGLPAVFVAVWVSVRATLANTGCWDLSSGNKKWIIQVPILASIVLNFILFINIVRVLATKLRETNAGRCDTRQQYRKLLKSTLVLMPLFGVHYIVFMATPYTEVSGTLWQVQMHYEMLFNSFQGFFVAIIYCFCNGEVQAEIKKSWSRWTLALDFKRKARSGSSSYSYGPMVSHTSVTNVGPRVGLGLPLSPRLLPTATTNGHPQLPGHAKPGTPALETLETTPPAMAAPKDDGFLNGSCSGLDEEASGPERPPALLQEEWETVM
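HEK-293-derived GP2 cells expressing PTHR1 and a GloSensor cAMP reporter, 3,000/well, plated overnight, given luciferin plus IBMX (each 0.5 mM as added) for 1 h at 37 °C, then compound for 1 h at 37 °C. Luminescence was read after 15 min at room temperature.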
An asterisk follows results filed as active; i = inactive; ? = inconclusive; · = no result shown; [ ] = another dose, or the depositor's remark. The call rests on the fitted dose curve; in most records, active means well fitted curve in the direction sought with a large enough effect; inconclusive means small, poorly fitted or top-dose-only effect, or another doubt; inactive means no such curve, though single readings can be large; an effect the other way counts as inactive or inconclusive. Potency means the concentration at half of the fitted maximal effect.

SMILES	RGS4 inh	GLP1R ag	GLP1R cytotox	GLP1R inv ag	PTHR1 ag
Cc1ccc2c(c1)-c1c(cnn1CC(=O)N1CCN(c3cc(C)ccc3C)CC1)CO2	15%	·	-1%	4%	i
CC(=O)c1ccc(NC2=C(N3CCOCC3)C(=O)c3ccccc3C2=O)cc1	11%	13%	?	9%	-47%
CCOc1ccc(CCNC(=O)c2[nH]c3cc(OC)ccc3c2Sc2ccccc2)cc1OCC	-5%	·	-2%	9%	i
CCCCN(C(=O)C1CCCO1)c1c(N)n(CCC)c(=O)[nH]c1=O (stereo not given)	?	-2%	7%	0%	i
O=c1[nH]c2cccc(Cl)c2c2ccccc12	·	15%	3%	26%	-13%
O=C(CCc1nc2ccccc2c(=O)[nH]1)Nc1nnc(SCc2ccccc2F)s1	-1%	3%	1%	15%	-7%
COc1ccccc1C(=O)Nc1ccc2c(c1)nc(CCNC(=O)c1ccccc1)n2C	2%	17%	10µM*	?	-13%
CC1=CC(C)(C)n2c(O)c(N=NC(N)=S)c3cccc1c32	1%[11.4 µM]	1%	?	4.5µM*	-6%
CN1C2CCC1CC(N(CCc1ccccc1)C(=O)c1ccc(Cl)cc1)C2 (stereo not given)	0%	-4%	-1%	10µM*	-7%
CCCC1(C)C(C#N)(C#N)C1(C#N)C#N	9.5µM*	·	·	·	·
O=C(c1ccccc1)N1CCCCC1	-14%	5%	6%	-3%	i
COc1ccccc1C(=O)NCCC(=O)N1CC(C)OC(C)C1 (stereo not given)	12%	5%	-1%	6%	i
O=C(OCc1cn([C@H]2CN(C(=O)C3CCCCC3)[C@@H](c3ccc(Cl)cc3)C[C@@H]2O)nn1)c1ccccc1	·	1%	-17%	11µM*	-34%
CC(C)c1cnc2c(c1SCC(=O)c1ccc(Cl)cc1)c(=O)n(C)c(=O)n2C	-41%	·	3%	?	i
Cc1ccc(S(=O)(=O)N2CCCCC2)cc1NC(=O)COC(=O)c1cccn1C	-7%	13%	4%	?	-32%
Nc1nc(N)c2cc(Sc3ccc(Cl)cc3)ccc2n1	·	-15%	?	?	-35%
CCOC(=O)c1ccc(N2C(=O)c3n[nH]c(-c4ccco4)c3C2c2ccc(OCC)cc2)cc1 (stereo not given)	-12%	·	-29%	11µM*	-36%
CC1CC(C)CN(S(=O)(=O)c2ccc(NC(=O)CN3CCCCCC3)cc2)C1 (stereo not given)	-6%	11%	?	11µM*	-4%
Cc1ccc(S(=O)(=O)N(CC(O)Cn2c3ccccc3c3ccccc32)c2cccc(C(=O)N(C)C)c2)cc1 (stereo not given)	3%	-4%	-17%	?	i
COc1cc(C2C(C#N)=C(N)N(Nc3ccccc3)C3=C2C(=O)CC(C)(C)C3)ccc1OCc1cccc(F)c1 (stereo not given)	-6%	-13%	-7%	5.6µM*	i
CCOc1ncccc1C(=O)OCc1ccc(C(=O)OC)cc1	24%	11µM*	?	7%	-53%
Cc1cc(C(=O)CSc2nc(N)cc(=O)[nH]2)c(C)n1CC1CCCO1 (stereo not given)	1%	12%	0%	9%	-23%
CC1(C)Cc2cccc(C(=O)NC3CCN(Cc4ccccc4)CC3)c2O1	8%	5%	-28%	10µM*	i
Cc1ccccc1OCC(=O)Nc1ccc(OCc2cc(=O)n3ccsc3n2)cc1	-5%	0%	1%	8%	-20%
CCOc1ccc2oc(C(=O)NC3CC(C)(C)NC(C)(C)C3)c(C)c2c1	-1%[56.9 µM]	-1%	1%	10µM*	i
SMILES	RGS4 inh	GLP1R ag	GLP1R cytotox	GLP1R inv ag	PTHR1 ag
CS(=O)(=O)Nc1ccc2c(c1)[C@@H]1C[C@@H](CC(=O)NCc3cccnc3)O[C@H](CO)[C@@H]1O2	·	12%	-9%	14%	-26%
COc1cccc(C(=O)NCC2(c3ccccc3)CCCC2)c1	5%	11%	2%	?	-2%
O=C(Cc1cccs1)Nc1ccc(-c2nc3ccccc3[nH]2)cc1	-8%[11.4 µM]	-1%	-23%	4.5µM*	-12%[57.5 µM]
O=C(c1cc(Cl)nc2ccccc12)N1CCN(S(=O)(=O)c2cccc(C(F)(F)F)c2)CC1	-13%	8%	-3%	11µM*	-12%
CC(CCc1ccccc1)NC(=O)CNc1cccc([N+](=O)[O-])c1 (stereo not given)	-5%	10%	-10%	10µM*	-12%
COc1ccc(Cl)cc1NC(=O)CSc1nc2ccccc2nc1N1CCCCC1	7%	·	-5%	2%	-17%
O=C1C2C3CCCC3=C3CCCC3C2C(=O)N1c1ccc(Cl)cc1 (stereo not given)	-6%	-16%	-17%	2%	i
COc1ccc(OC)c(CCNc2nccn(-c3ccc(C)c(C)c3)c2=O)c1	9%	·	6%	?	-22%
N=C1N(c2ccccc2)C(=S)C(=Nc2ccccc2)N1c1ccccc1	?	11%	-1%	13µM*	-12%
C/C(=N\Nc1nc(N2CCCCC2)nc(N2CCOCC2)n1)c1ccccc1O	8%	23%	-2%	2.5µM*	-14%
COc1ccccc1S(=O)(=O)N(C)C[C@H]1OCc2cn(nn2)CCCC(=O)N([C@H](C)CO)C[C@@H]1C	·	-6%	-2%	10%	-21%
CCC(C)C(=O)N1c2ccccc2C(=C2SC(C(=O)OC)=C(C(=O)OC)S2)C(=S)C1(C)C (stereo not given)	-4%	-1%	10%	10µM*	-83%
O=C1Nc2cc(C(=O)NCCCN3CCOCC3)ccc2S/C1=C/c1cccc(Cl)c1	-14%	0%	4%	-4%	i
CCCN1CCN(c2ncnc3sc(C(=O)Nc4c(C)cc(C)cc4C)c(C)c23)CC1	15%	·	-4%	-7%	i
COc1ccc(N2C(=S)N=C(Nc3ccccc3)C23CCCCC3)cc1	-17%	-6%	4%	8%	i
CC1CCN(CCCCOc2ccccc2[N+](=O)[O-])CC1	-31%	0%	8.9µM*	-1%	24%
O=C1OC(c2ccccc2)(c2ccccc2)c2ccccc21	1%	12%	17%	7.9µM*	-33%
Cc1ccc(-n2nnnc2SCC(=O)NC2CCCc3ccccc32)cc1 (stereo not given)	?	-1%	-7%	10µM*	-10%
CCOc1ccc(C(C(=O)NC2CCCC2)N(CCCO)C(=O)c2ccc(-c3ccccc3)[nH]2)cc1 (stereo not given)	32%	-6%	5%	13µM*	-19%
